# Results reported in PubChem BioAssay (Tox21).
# Several values for one entry are separate records, joined by “and”; a condition that tells them apart may be missing. Equal entries are not always repeated. Results filed as inconclusive are left out. Entries that show only a call come without a potency. Activity calls are given as the source filed them. Calls come from the whole dose curve; as a rule, active = well fitted cell-killing curve with a large enough effect in the repeat runs; inconclusive = weak or mixed curves, or effect the other way; inactive = flat fitted curve, though single readings scatter.
# What was measured:
# [1] = cAMP Responsive Elements (CRE) small molecule antagonists, cell-based qHTS assay: qHTS cell viability counter screen (AID 2060913); note: nearly all actives have a fitted effect of over 40% in size
# Summary of the method: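 Viability of NKH477-stimulated (0.25 uM final) CRE-bla HEK293T cells is measured by CellTiter-Glo luminescence following 3 hrs compound exposure at 37 C.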
# [2] = cAMP Responsive Elements (CRE) small molecule agonists, cell-based qHTS assay: qHTS cell viability counter screen (AID 2060914);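 note: viability read after 3 h of compound exposure; nearly all actives have a fitted effect of over 50% in size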
# Summary of the method: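 Cells are seeded and incubated 18 h, treated with compounds in DMSO for 3 h, read for the bla reporter, then given CellTiter-Glo; luminescence is measured after 30 min at room temperature.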
# Potency is the fitted concentration of half-maximal effect.
SMILES,Potency [1],Potency [2]
C=CC(C)(CCC=C(C)C)OC(=O)C(C)C (configuration not stated),inactive,inactive
CN(C)C(=N)N=C(N)N,inactive,inactive
CCCCCCCCCCCCCC[N+](C)(C)Cc1ccccc1,55.3 µM (active) and 26.6 µM (active) and 15.8 mM (active),22 µM (active) and 11.9 µM (active)
O=c1ccc2ccccc2o1,inactive,inactive
CC(C)NCC(O)COc1ccc(COCCOC(C)C)cc1 (configuration not stated),inactive,inactive
CCCCNC(N)=O,inactive,inactive
CN(C)CCCNCCCN(C)C,inactive,inactive
O=C=Nc1cccc(C(F)(F)F)c1,inactive,inactive
CC(C)(C)C1=CC(=O)C(C(C)(C)C)=CC1=O,inactive,inactive
CCCCCCCCCCCCCCCC(=O)O,inactive,inactive
Nc1ccc(Cl)c(N)c1,inactive,inactive
CCCCOCCOCCOCCCC,inactive,inactive
C[C@@H](O)[C@H]1C(=O)N2C(C(=O)O)=C(S[C@@H]3CN[C@H](C(=O)N(C)C)C3)[C@H](C)[C@H]12,inactive,inactive
CN(C)CCN(Cc1ccc(Cl)cc1)c1ccccn1,inactive,inactive
CCOCC(O)COc1ccc(NC(=O)CC[S+](C)C)cc1 (configuration not stated),inactive,inactive
COC(OC)OC,inactive,inactive
Cc1ccc([N+](=O)[O-])cc1S(=O)(=O)O,inactive,inactive
CCC(C)CO (configuration not stated),inactive,inactive
CC(C)(C)OC(=O)c1cccc(N)c1,inactive,inactive
CC(C)CCCCCCCOC(=O)c1ccc(C(=O)OCCCCCCCC(C)C)c(C(=O)OCCCCCCCC(C)C)c1,inactive,inactive
Cn1c(=O)c2[nH]c(Br)nc2n(C)c1=O,inactive,inactive
Cc1ccc(C(=O)O)cc1,inactive,inactive
Cc1cccc(Nc2cc(Cl)nc(SCC(=O)O)n2)c1C,inactive,inactive
O=c1[nH][nH]c2ccccc12,inactive,inactive
COC(=O)c1ccc(C(=O)OC)c(C(=O)OC)c1,inactive,inactive
CCCCC(=O)O[C@]1(C(=O)CO)[C@H](C)C[C@H]2[C@@H]3CCC4=CC(=O)C=C[C@]4(C)[C@@]3(F)[C@@H](O)C[C@@]21C,inactive,inactive

SMILES,Potency [1],Potency [2]
CN(C)CCN(Cc1ccsc1)c1ccccn1,inactive,inactive
CCCCCCC(C)(C)C(=O)O,inactive,inactive
O=C(O)C1CCC(C(=O)O)CC1 (configuration not stated),inactive,inactive
COc1cc(NCc2ccc3nc(N)nc(N)c3c2C)cc(OC)c1OC,inactive,inactive
CC(=O)OC[C@H]1O[C@@H](n2ncc(=O)[nH]c2=O)[C@H](OC(C)=O)[C@@H]1OC(C)=O,inactive,inactive
CCc1ccc(C=O)cc1,inactive,inactive
CC(N)CN (configuration not stated),inactive,inactive
Cc1ncsc1CCO,inactive,inactive
Cc1cnc(NC(=O)C2=C(O)c3ccccc3S(=O)(=O)N2C)s1,inactive,inactive
O=C(Nc1ccc(C(=O)O)c(O)c1)c1ccccc1,inactive,inactive
CC(=O)c1ccc([N+](=O)[O-])cc1,inactive,inactive
Cc1cc(SC2=C(O)C[C@@](CCc3ccc(N)cc3)(C(C)C)OC2=O)c(C(C)(C)C)cc1CO,inactive,inactive
CCO[Si](OCC)(OCC)c1ccccc1,inactive,inactive
Cc1cc(=O)[nH]c(=S)[nH]1,inactive,inactive
CC(=O)N1C[C@H](O)C[C@H]1C(=O)O,inactive,inactive
O=C1O[C@H](CO)[C@@H](O)[C@H](O)[C@H]1O,inactive,inactive
N#CCCNCCC#N,inactive,inactive
O=Nc1ccc(Nc2ccccc2)cc1,inactive,inactive
O=C(OCc1ccccc1)c1ccc(O)cc1,inactive,inactive
C=C(C)C(=O)NCCCN(C)C,inactive,inactive
CC(C)(C)c1nnc(NS(=O)(=O)c2ccc(N)cc2)s1,inactive,inactive
Cc1cccc(N(C)C(=S)Oc2ccc3c(c2)CCC3)c1,inactive,inactive
CCN(CC)CCNC(=O)c1cc(Br)c(N)cc1OC,inactive,inactive
CN(C)CCOC(c1ccc(Cl)cc1)c1ccccn1 (configuration not stated),inactive,inactive
CC(=O)O[C@@]12CO[C@@H]1C[C@H](O)[C@@]1(C)C(=O)[C@H](O)C3=C(C)[C@@H](OC(=O)[C@H](O)[C@@H](NC(=O)OC(C)(C)C)c4ccccc4)C[C@@](O)([C@@H](OC(=O)c4ccccc4)[C@H]21)C3(C)C,inactive,inactive
